Records with an inconclusive call do not appear. Active and inactive are the calls of the source. The calls were made as follows: active = hit-call score of the fitted dose curve at least 0.9, where 1 is the maximum; inconclusive = response in the unintended direction; inactive = score below 0.9.

A word on the AC50: it is the midpoint of the concentration-response curve, whichever way the signal moves.

Experiment [1] concerns the target Luciferin 4-monooxygenase (Photinus pyralis) (UniProt P08659). The experiment can be described thus: CCTE_Simmons_QuantiLum_inhib_2: CCTE's Firefly Luciferase Inhibition Assay, Simmons Lab (AID 2283767).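 As to AC50: potency for inhibitors that lower luciferase luminescence relative to DMSO.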 The method in brief: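 Eight-point titrations of each chemical, 5 nM–87.5 uM final in 0.5% DMSO, were run in three biological replicates against recombinant luciferase for 30 min at 37C. Bioluminescence signal loss, read on reagent injection, gave the inhibition endpoint.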

Experiment [2] is described as follows: ACEA_AR_agonist_AUC_viability: ACEA Biosciences xCELLigence Real-Time Cell Analysis on Androgen Receptor Agonism for Viability (AID 2283775).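 As to AC50: viability read 80 hours after compound addition.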 The method in brief: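 Viability endpoint from xCELLigence impedance in 22Rv1 prostate cells at 80 h. Eight-point series, 100 uM maximum final.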
Experiment [3] can be described thus: ACEA_AR_antagonist_AUC_viability: ACEA Biosciences xCELLigence Real-Time Cell Analysis on Androgen Receptor Antagonism for Viability (AID 2283776).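 Also: area under impedance growth curve at 80 h after dosing as viability; hits lower the growth signal relative to DMSO meaning cytotoxicity.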 The method in brief: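 22Rv1 human prostate cancer cells were seeded on electrode plates, monitored overnight, then exposed to eight 1:4 dilutions from 100 uM final. Impedance-based growth kinetics at 80 h gave an AUC viability endpoint normalized to DMSO.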

Experiment [4] deals with zebrafish Estrogen Receptor (ESR1), esr1 (gene 259252) (UniProt P57717). As to the kind of experiment: ATG_zfER1_XSP1: Attagene TRANS-FACTORIAL Multi-Species (XSP1) HepG2 Assay for zebrafish Estrogen Receptor (ESR1) (AID 2283772). The method, boiled down: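 Reporter mRNA induction, gauged via RT-PCR/capillary electrophoresis fluorescence relative to DMSO controls, in HepG2 cells transiently carrying GAL4-UAS reporter units; 24 h dosing.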

For experiment [5], the system named is zebrafish Estrogen Receptor (ESR2B), gene 317733. As to the kind of experiment: ATG_zfER2b_XSP1: Attagene TRANS-FACTORIAL Multi-Species (XSP1) HepG2 Assay for zebrafish Estrogen Receptor (ESR2B) (AID 2283773). The method, boiled down:
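Multiplexed TRANS format in transfected HepG2 liver cells, chimeric NR-Gal4 from zebrafish ESR2B. 24 h dosing; medium contains 3 nM 6-alpha-fluorotestosterone. mRNA induction by RT-PCR/CE, positive direction vs DMSO.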

Experiment [6] relates to frog Estrogen Receptor (ESR2), gene 100174814. The experiment can be described thus: ATG_frER2_XSP1: Attagene TRANS-FACTORIAL Multi-Species (XSP1) HepG2 Assay for frog Estrogen Receptor (ESR2) (AID 2283774). The method in brief:
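HepG2, transient MRTU transfection (GAL4-UAS reporters, exogenous NR-Gal4 chimeras); 24 h compound exposure; 3 nM 6α-fluorotestosterone co-added; total RNA → RT-PCR → 6-FAM primer extension → HpaI → CE. Positive direction vs DMSO.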

Experiment [7] relates to frog Estrogen Receptor (ESR1), gene 398734. As to the kind of experiment: ATG_frER1_XSP1: Attagene TRANS-FACTORIAL Multi-Species (XSP1) HepG2 Assay for frog Estrogen Receptor (ESR1) (AID 2283777). The method, boiled down: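 Transient MRTU transfection, HepG2 (human liver); 24 h dosing, 3 nM 6α-fluorotestosterone co-added; RNA → RT-PCR → 6-FAM labeling → CE; upward activity vs DMSO.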

Experiment [8] relates to zebrafish Estrogen Receptor (ESR2A), gene 317734. As to the kind of experiment: ATG_zfER2a_XSP1: Attagene TRANS-FACTORIAL Multi-Species (XSP1) HepG2 Assay for zebrafish Estrogen Receptor (ESR2A) (AID 2283778). The method in brief:
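Transient transfection of HepG2 (human liver) with MRTU constructs; chemical dosing for 24 h; medium contained 3 nM 6-alpha-fluorotestosterone to partly stimulate AR. RT-PCR/CE fluorescence of reporter transcripts; positive direction vs DMSO.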

Experiment [9] addresses chicken Estrogen Receptor (ESR1), ESR1 (gene 396099) (UniProt P06212). The experiment can be described thus: ATG_chERa_XSP1: Attagene TRANS-FACTORIAL Multi-Species (XSP1) HepG2 Assay for chicken Estrogen Receptor (ESR1) (AID 2283779). The method, boiled down:
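Read-out: fluorescent reporter mRNA fragments resolved by capillary electrophoresis after RT-PCR and HpaI digestion. Transfected HepG2 cells carried chimeric NR-Gal4 constructs, were dosed 24 h with 3 nM 6-alpha-fluorotestosterone added, and activity was fitted upward relative to DMSO.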

Experiment [10] relates to turtle Estrogen Receptor (ESR1), gene 101933533. The experiment can be described thus: ATG_trERa_XSP1: Attagene TRANS-FACTORIAL Multi-Species (XSP1) HepG2 Assay for turtle Estrogen Receptor (ESR1) (AID 2283781). The method, boiled down:
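Transfect HepG2 with reporter units → dose chemical 24 h (medium has 3 nM 6-alpha-fluorotestosterone) → isolate RNA, RT-PCR → FAM primer extension, HpaI digest → capillary electrophoresis; gain of signal vs DMSO.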

In experiment [11] the test system is chicken Androgen Receptor (AR), gene 422165. As to the kind of experiment: ATG_chAR_XSP1: Attagene TRANS-FACTORIAL Multi-Species (XSP1) HepG2 Assay for chicken Androgen Receptor (AR) (AID 2283768). The method, boiled down:
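Reporter mRNA read by RT-PCR with fluorescent labelling and capillary electrophoresis 24 h after chemical dosing of transiently transfected HepG2 cells. Chicken AR-Gal4 chimera, partially stimulated with 3 nM 6-alpha-fluorotestosterone; activity fitted upward relative to DMSO.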

For experiment [12], the system named is zebrafish Androgen Receptor (AR), gene 100005148. As to the kind of experiment: ATG_zfAR_XSP1: Attagene TRANS-FACTORIAL Multi-Species (XSP1) HepG2 Assay for zebrafish Androgen Receptor (AR) (AID 2283771). The method in brief: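 Gain-of-signal versus DMSO was measured as reporter transcripts quantified by RT-PCR, fluorescent labelling and capillary electrophoresis after 24 h chemical exposure. The cells were HepG2 expressing a chimeric zebrafish AR-GAL4, co-stimulated with 3 nM 6-alpha-fluorotestosterone.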

Experiment [13] addresses Estrogen receptor (Homo sapiens) (UniProt P03372). As to the kind of experiment: ATG_hERa_XSP1: Attagene TRANS-FACTORIAL Multi-Species (XSP1) HepG2 Assay for human Estrogen Receptor (ESR1) (AID 2283780). The method, boiled down: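 Reporter transcripts from multiplexed GAL4-UAS units driven by NR-Gal4 chimeras in transiently transfected HepG2 were measured by RT-PCR with capillary electrophoresis 24 h post-dose, with 3 nM 6-alpha-fluorotestosterone present; gain-of-signal relative to DMSO.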

Chain of Estrogen receptor (Homo sapiens) (P03372 whole entry, looked up, the tested form may be a part): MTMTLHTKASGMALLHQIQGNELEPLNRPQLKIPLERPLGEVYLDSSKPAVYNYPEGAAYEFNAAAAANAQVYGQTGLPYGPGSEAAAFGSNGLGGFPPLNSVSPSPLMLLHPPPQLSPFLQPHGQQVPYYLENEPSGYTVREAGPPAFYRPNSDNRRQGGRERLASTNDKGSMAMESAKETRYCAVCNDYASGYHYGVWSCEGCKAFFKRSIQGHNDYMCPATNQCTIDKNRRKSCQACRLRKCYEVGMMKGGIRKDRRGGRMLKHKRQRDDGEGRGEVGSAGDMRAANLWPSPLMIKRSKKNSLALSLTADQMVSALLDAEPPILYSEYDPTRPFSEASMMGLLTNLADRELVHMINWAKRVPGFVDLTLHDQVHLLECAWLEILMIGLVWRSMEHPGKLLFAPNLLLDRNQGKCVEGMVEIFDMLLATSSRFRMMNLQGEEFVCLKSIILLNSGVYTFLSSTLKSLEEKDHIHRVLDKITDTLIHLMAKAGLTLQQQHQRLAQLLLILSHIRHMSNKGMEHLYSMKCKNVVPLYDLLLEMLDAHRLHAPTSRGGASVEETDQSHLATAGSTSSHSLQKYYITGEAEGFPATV
Chain of Luciferin 4-monooxygenase (Photinus pyralis) (P08659 whole entry, looked up): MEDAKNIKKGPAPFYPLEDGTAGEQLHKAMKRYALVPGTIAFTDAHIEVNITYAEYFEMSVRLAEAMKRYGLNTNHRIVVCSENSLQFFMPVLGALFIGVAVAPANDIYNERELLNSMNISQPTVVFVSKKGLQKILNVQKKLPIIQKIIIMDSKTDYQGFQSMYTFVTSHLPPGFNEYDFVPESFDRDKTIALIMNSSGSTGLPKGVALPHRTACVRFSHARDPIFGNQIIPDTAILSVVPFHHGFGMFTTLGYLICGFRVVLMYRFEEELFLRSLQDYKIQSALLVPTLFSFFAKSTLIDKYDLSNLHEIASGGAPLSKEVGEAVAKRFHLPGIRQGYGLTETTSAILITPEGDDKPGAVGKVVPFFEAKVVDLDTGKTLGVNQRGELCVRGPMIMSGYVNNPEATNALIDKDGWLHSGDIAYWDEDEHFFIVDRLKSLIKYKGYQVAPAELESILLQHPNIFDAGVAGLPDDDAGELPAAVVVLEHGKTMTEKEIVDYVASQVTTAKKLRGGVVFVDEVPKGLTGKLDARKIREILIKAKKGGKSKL
Chain of chicken Estrogen Receptor (ESR1), ESR1 (gene 396099) (P06212 whole entry, looked up, the tested form may be a part): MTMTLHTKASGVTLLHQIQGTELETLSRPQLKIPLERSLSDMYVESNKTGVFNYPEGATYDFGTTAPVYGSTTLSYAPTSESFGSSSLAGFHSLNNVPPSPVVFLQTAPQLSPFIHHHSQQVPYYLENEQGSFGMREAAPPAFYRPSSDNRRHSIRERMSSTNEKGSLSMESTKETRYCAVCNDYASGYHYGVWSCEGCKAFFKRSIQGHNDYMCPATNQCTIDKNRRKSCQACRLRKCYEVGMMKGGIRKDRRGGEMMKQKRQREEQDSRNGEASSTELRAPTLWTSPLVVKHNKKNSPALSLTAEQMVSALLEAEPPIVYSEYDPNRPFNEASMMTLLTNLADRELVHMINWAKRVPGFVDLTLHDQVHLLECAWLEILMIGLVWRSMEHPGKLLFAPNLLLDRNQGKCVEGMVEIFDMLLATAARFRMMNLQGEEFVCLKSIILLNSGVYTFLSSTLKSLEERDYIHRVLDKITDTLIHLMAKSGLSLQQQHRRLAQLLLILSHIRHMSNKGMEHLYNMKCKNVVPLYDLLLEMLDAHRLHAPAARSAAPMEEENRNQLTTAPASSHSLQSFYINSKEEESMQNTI
Chain of zebrafish Estrogen Receptor (ESR1), esr1 (gene 259252) (P57717 whole entry, looked up, the tested form may be a part): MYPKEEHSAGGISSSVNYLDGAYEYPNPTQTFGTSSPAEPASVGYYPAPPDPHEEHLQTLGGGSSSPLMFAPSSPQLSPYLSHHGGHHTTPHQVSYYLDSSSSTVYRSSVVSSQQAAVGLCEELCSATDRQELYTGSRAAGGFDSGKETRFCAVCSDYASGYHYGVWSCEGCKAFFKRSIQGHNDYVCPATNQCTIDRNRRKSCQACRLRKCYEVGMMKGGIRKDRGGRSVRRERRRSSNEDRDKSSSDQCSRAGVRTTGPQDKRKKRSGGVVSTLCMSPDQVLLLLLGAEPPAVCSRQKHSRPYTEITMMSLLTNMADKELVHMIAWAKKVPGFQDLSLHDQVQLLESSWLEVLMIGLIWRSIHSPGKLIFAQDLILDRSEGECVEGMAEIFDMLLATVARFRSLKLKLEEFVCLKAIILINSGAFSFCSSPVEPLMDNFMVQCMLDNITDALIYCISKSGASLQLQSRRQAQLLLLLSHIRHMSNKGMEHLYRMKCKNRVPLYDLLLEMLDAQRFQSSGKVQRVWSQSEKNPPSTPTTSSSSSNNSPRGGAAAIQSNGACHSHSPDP

Consider `CN1CSC(=S)N(C)C1`, for which the half-maximal activity concentration (AC50) is 40.5 µM (active) in [1], 50 µM (active) in experiment [2] and 31.5 µM (active) in experiment [3].

Turning to `Oc1ccc(Cl)cc1Cc1ccccc1`, the compound was called inactive in experiment [1], in [4], in experiment [8] and in experiment [9]. Further, the AC50 was 3.36 µM (active) in experiment [5]; 2.69 µM (active) in [6]; 18.2 µM (active) in experiment [2]; 13.8 µM (active) in experiment [3]; 2.63 µM (active) in [7]; 2.74 µM (active) in experiment [10].

Regarding `CNC(=O)CSP(=S)(OC)OC`, the AC50 in [1] is 34.2 µM (active). Also, the call in experiment [3] was inactive.

Consider `CC1(C)C(C=C(Cl)Cl)C1C(=O)OC(C#N)c1ccc(F)c(Oc2ccccc2)c1` (stereo not drawn), for which the compound was called inactive in experiment [11], in experiment [12], in experiment [8] and in experiment [13]. The half-maximal activity concentration (AC50) was 35.5 µM (active) in experiment [5]; 27 µM (active) in [6]; 67.2 µM (active) in experiment [2]; 30.1 µM (active) in [3]; 13.9 µM (active) in experiment [7]; 27.5 µM (active) in [9]. For the same compound, the AC50 in [10] is 27.5 µM (active).

In the case of `O=C1c2ccccc2C(=O)N1SC(Cl)(Cl)Cl`, in experiment [1], the call was inactive. The AC50 in [2] was 8.53 µM (active); in experiment [3], 19.2 µM (active).

`O=C(Nc1ccccc1)Nc1cnns1`: the call in experiment [1] was inactive. Further, the AC50 is 28.6 µM (active) in experiment [2] and 50 µM (active) in [3].

Take `CNC(=O)/C=C(\C)OP(=O)(OC)OC`: the outcome in experiment [1] and in experiment [3] was inactive.

For the compound `CCCN(CCC)c1c([N+](=O)[O-])cc(C(F)(F)F)cc1[N+](=O)[O-]`, the AC50 in experiment [11] was 47.9 µM (active); in experiment [5] it was 44.3 µM (active); in experiment [6], 33.1 µM (active); in [2], 80.7 µM (active); in [3], 50 µM (active); in experiment [7], 7.74 µM (active). Further, the values for the AC50 in [9] and in experiment [10] were 27.2 µM (active) and 27.9 µM (active), respectively. The compound was classed as inactive in [4] and in experiment [13].

Regarding `CC1(c2ccc(Oc3ccccc3)cc2)OC(=O)N(Nc2ccccc2)C1=O` (stereo not drawn), the compound was called inactive in experiment [1]. The AC50 is 1.01 µM (active) in experiment [2] and 0.883 µM (active) in experiment [3].

`CCOCN(C(=O)CCl)c1c(C)cccc1CC`: the AC50 in [5] was 29.5 µM (active); in experiment [6], 77.1 µM (active); in [2] it was 50 µM (active); in [3], 40.9 µM (active). Further, the result in [9] and in experiment [13] was inactive.

On to `N#CN`, for which the call in [1], in experiment [2] and in experiment [3] was inactive.

In the case of `CC(C)OC(=O)Nc1cccc(Cl)c1`, the AC50 was 86.1 µM (active) in [2] and 50 µM (active) in experiment [3].

As for `COP(=S)(OC)Oc1ccc([N+](=O)[O-])cc1`, the call in experiment [1] and in experiment [3] was inactive.

Take `CNC(=O)Oc1cccc(N=CN(C)C)c1`: the compound was classed as inactive in experiment [1], in experiment [2] and in [3].

Values taken from PubChem BioAssay (EPA / NIEHS).
